# Results published in PubChem BioAssay AID651599 (National Center for Advancing Translational Sciences (NCATS), 2012).
# Inconclusive results are not listed. Unmarked numbers belong to inactive results. Calls of active or inactive are those of the source. Calls come from the whole dose curve; as a rule, active = well fitted inhibition curve with a large enough effect; inconclusive = small, poorly fitted or top-dose-only effect; inactive = no such curve, though single readings can be large or run the other way.
# Target: Tumor susceptibility gene 101 protein (Homo sapiens) (UniProt Q99816)
# Sequence (Q99816 whole entry, looked up): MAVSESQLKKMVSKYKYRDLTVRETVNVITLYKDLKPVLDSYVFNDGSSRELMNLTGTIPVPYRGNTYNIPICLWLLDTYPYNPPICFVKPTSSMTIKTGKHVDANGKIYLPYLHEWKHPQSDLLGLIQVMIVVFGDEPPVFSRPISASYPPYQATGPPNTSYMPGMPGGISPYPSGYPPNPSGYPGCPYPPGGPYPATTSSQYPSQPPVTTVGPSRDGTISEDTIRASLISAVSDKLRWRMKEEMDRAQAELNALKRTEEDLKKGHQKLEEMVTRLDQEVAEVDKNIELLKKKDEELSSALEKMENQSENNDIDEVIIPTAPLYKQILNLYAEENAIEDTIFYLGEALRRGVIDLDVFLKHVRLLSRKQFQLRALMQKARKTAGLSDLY
# Assay: qHTS Assay for Iinhibitors of HIV-1 Budding by Blocking the Interaction of PTAP/TSG101: Hit Validation in TR assay
# Details: Tsg101 binding domain + Texas Red-labeled PTAP peptide, fluorescence polarization, 20 min; series mostly up to 57.5 µM; activity change, negative = inhibition: at the top concentration
# Text: Stages of the HIV-1 replication cycle, specifically virus assembly and release, provide underexploited targets for the development of novel antiviral inhibitors. The late stages of HIV-1 replication are mediated by the Gag precursor protein, Pr55Gag. Expression of Pr55Gag is both necessary and sufficient for the production of virus-like particles from Gag-expressing cells. The Gag protein hijacks key host proteins involved in endocytic machinery of the host cell to promote endosomal processing and viral budding. The budding process requires a direct interaction between a […] (PTAP) motif in the p6 domain of Gag and the cellular endosomal sorting protein known as Tsg101. In this way, the Gag PTAP motif promotes the host cells to recruit viral particles to the plasma membrane where the new viral particles are released, effectively turning the host cells into viral factories. A fluorescence anisotropy assay has been developed to quantitatively measure the PTAP-Tsg101 interaction which can be used to screen for inhibitors of this interaction.
# This hit validation assay is similar to the primary assay but uses the Texas Red label instead of FITC.
# NIH Molecular Libraries Probe Production Network [MLPCN]
# NIH Chemical Genomics Center [NCGC]
# PI Name: Dr. Eric Freed, NCI
# Two uL of the Tsg101 binding domain in buffer (10 mM HEPES pH 7.5; 0.15 M NaCl, 0.01% Tween 20; 3 mM EDTA;0.1 mM TCEP) was dispensed into Greiner black MB 1536-well plates (final concentration 10 uM). Then, 23 nL of compounds or DMSO were delivered to each well using a pin tool. Finally, 2 uL of a TR-labeled peptide containing the PTAP motif (1) in the same buffer was dispensed (50 nM final concentration) and the binding was allowed to proceed for 20 min. at r.t. Fluorescent polarization was determined using TR excitation and polarized emission filters on a Perkin Elmer Viewlux.
# Keywords: Tsg101, PTAP, Gag, HIV, fluorescent polarization, MLSMR, MLPCN, NIH Roadmap, qHTS, NCGC
# % is set by controls: 0 for no effect and ±100 for the full control effect; potency is the fitted concentration of half-maximal effect.
SMILES,"activity change, negative = inhibition",Potency
O=C(C1=NN(c2ccccc2)C2C(=O)N(c3ccccc3Cl)C(=O)C12)c1ccccc1 (stereo not given),19.6%,–
CCN(c1ccc(N=Cc2c(O)n(Cc3ccc(OC)cc3)c(=O)c3ccccc23)cc1)C(C)C,-9.69%,–
COC(=O)c1cc(N2CCN(C)CC2)nc2ccccc12,-2.81%,–
CN1CCCc2cc3c(C(F)(F)F)cc(=O)oc3nc21,4.6%,–
COc1ncnc2c1NC1=C(S2)C(=NCCC(=O)O)CC(C)(C)C1,-7.13%,–
CC1C2C(C)N(C)C(=O)N(C)C2N(C)C(=O)N1C (stereo not given),-1.62%,–
COc1cccc(C2C3CN(C)CC=C3C(C#N)=C(N)C2(C#N)C#N)c1OC (stereo not given),-12.7%,–
c1ccc2c(c1)CCCN2Cc1nnnn1CC1CCCO1 (stereo not given),–,18.3 µM (active)
CCNc1cccc2c1C(=O)N(C)C2=O,101%,–
Cc1c2ccccc2nc2c(F)c(NCCO)c(F)c(F)c12,11.2%,–
Oc1c(C=Nc2ccccc2)sc2ccccc12,–,36.6 µM (active)
CCNc1ccc2noc3c2c1C(=O)c1ccccc1-3,-63.1%,–
CCc1cc(C(=O)Nc2ccc(OC)nc2)sc1C,1.64%,–
Cc1ccc(N2C(=O)C3C(C(=O)c4ccccc4)=NN(c4ccccc4)C3C2=O)cc1 (stereo not given),-18.9%,–
O=C(NC1CCCC1)c1cccc2c1C(=O)c1ccc(N3CCCCC3)cc1S2(=O)=O,-15.8%,–
COc1ccc(-c2onc3ccc(Br)cc23)cc1,179%,–
O=C(/C=C/c1ccc(Cl)cc1Cl)c1nc2ccccc2[nH]1,1.89%,–
CCOc1ccc(NC(=O)c2ccc3c(c2)CCN3S(C)(=O)=O)cc1,-6.96%,–
Nc1c(C(=O)C2CC2)sc2nc(-c3ccccc3)cc(C(F)(F)F)c12,19.3%,–
COc1cccc2c1C(=O)c1c(O)c3c(c(O)c1C2=O)C[C@](O)(C(C)=O)C[C@H]3O[C@@H]1C[C@@H](N)[C@@H](O)[C@@H](C)O1,-13.4%,–

SMILES,"activity change, negative = inhibition",Potency
Cc1cc(-c2cccs2)c2c(N)c(C(=O)c3ccc4c(c3)OCO4)sc2n1,-1.4%,–
Cc1n[nH]c(C)c1N1C(=O)c2cccc3c(N4CCCCCC4)ccc(c23)C1=O,5.79%,–
O=C(OCCN1C(=O)c2cccc3c(N4CCOCC4)ccc(c23)C1=O)c1cccc(Cl)c1,-22.4%,–
O=[N+]([O-])c1cc(Cl)c2cccnc2c1O,-23.7%,–
C(=N\NC1=Nc2cccc3cccc1c23)/c1ccccc1,6.35%,–
CCN(CC)C(=O)Cn1c(=O)c2ccccc2n2c(=S)sc(-c3cccc(C)c3)c12,56.1%,–
Cc1cc[n+](-c2[nH]c(=O)sc2/C=N/N=C(\[O-])c2ccccc2)cc1C,-14.1%,–
CCc1ccccc1N=Cc1c(C)c(C#N)c2[nH]c3ccccc3n2c1=O,22.2%,–
O=Cc1nccc2ccccc12,395%,–
COc1c([N+](=O)[O-])c(=O)n(-c2ccccc2)c2ccccc12,-0.146%,–
Cc1ccc(C2C=C(c3ccccc3)Nc3nc(NS(C)(=O)=O)nn32)cc1 (stereo not given),-8.43%,–
O=C1c2cccc3c(O)ccc(c23)C(=O)N1Cc1ccccc1,0.844%,–
Cc1ccc(N=Cc2c(O)ccc3ccccc23)cc1F,18.9%,–
CC(C)CSC1=NSC2=NC(=O)/C(=C\c3coc4ccccc4c3=O)C(=N)N12,34.4%,–
COc1ccc(OC)c(/C=C(\C#N)c2nc3ccccc3c(=O)[nH]2)c1,27.1%,–
CCCCCCc1cc2cc(C(=O)NC)c(=N)oc2cc1O,-3.42%,–
CCCCOc1ccc(C2OC34CCCCC3C(C#N)(C#N)C2(C#N)C(=N)O4)cc1 (stereo not given),-11.2%,–
Cc1cc(Nc2cccc(Cl)c2C)n2ncnc2n1,-4.37%,–
CC(C)CCN1C(=O)c2cccc3c(N)ccc(c23)C1=O,-6.02%,–
COC(=O)C[n+]1cccc2ccccc21,11.3%,–
